Several values for one entry are separate records, joined by “and”; a condition that tells them apart may be missing. Equal entries are not always repeated. Inconclusive results are not listed. A call without a number means that no potency is given here. A structure can be active in one record and inactive in another. Activity calls are given as the source filed them. Unless noted, calls follow the shape of the full dose curve.
tested on: not listed separately; experiment: qHTS assay to identify small molecule agonists of the sonic hedgehog signaling (Shh) pathway (AID 1259368); details: NIH/3T3 Gli1-Luc reporter, luciferase, 24 h, stronger effect = higher value; series mostly up to 92.4 µM; activity change: at the top concentration;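 also: NIH/3T3-derived 3T3Gli1-Luc cells carrying a stable Gli1-driven firefly luciferase reporter; nearly all actives have a fitted effect of over 15% in size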
In short: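 Cells of a mouse NIH/3T3 clone stably expressing luciferase under the Gli1 transcriptional response element are exposed to test chemicals for 24 hr at 37 C. Pathway activation is detected as a rise in luminescence.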

Compound	outcome	activity change
O=C(O)CC(O)C(=O)O (configuration not stated)	inactive	–
CCOc1ccc(NC(C)=O)cc1	inactive	–
CC(C)C(=O)Nc1ccc([N+](=O)[O-])c(C(F)(F)F)c1	inactive	–
NC(=O)c1cccnc1	inactive	–
COc1ccc(C(Cl)=C(c2ccc(OC)cc2)c2ccc(OC)cc2)cc1	inactive	–
C=C(C)C(=O)OCC(C)O (configuration not stated)	inactive	–
O=CC(=O)c1ccccc1	–	8.97% (inactive)
O=c1[nH]cc(F)c(=O)[nH]1	inactive	–
NS(=O)(=O)c1cc2c(cc1Cl)NCNS2(=O)=O	inactive	–
CN(C)CCOC(C)(c1ccccc1)c1ccccn1 (configuration not stated)	inactive	–
CC(C)NCC(O)c1ccc(O)c(O)c1 (configuration not stated)	inactive	–
Cc1cn([C@H]2C=C[C@@H](CO)O2)c(=O)[nH]c1=O	inactive	–
CCc1nc(N)nc(N)c1-c1ccc(Cl)cc1	inactive	–
C/C=C/C=C/C(=O)O	inactive	–
Nc1c(N=Nc2ccc(-c3ccc(N=Nc4cc(S(=O)(=O)O)c5ccccc5c4N)cc3)cc2)cc(S(=O)(=O)O)c2ccccc12	–	-3.96% (inactive)
Nc1c2c(nc3ccccc13)CCCC2	inactive	–
O=S1(=O)OC(c2ccc(O)cc2)(c2ccc(O)cc2)c2ccccc21	inactive	–
CCCCCCCC(=O)OCC(COC(=O)CCCCCCC)OC(=O)CCCCCCC	inactive	–
NS(=O)(=O)O	inactive	–
Cc1c(C(=O)O)c(O)cc2c1C(=O)c1c(O)c([C@@H]3O[C@H](CO)[C@@H](O)[C@H](O)[C@H]3O)c(O)c(O)c1C2=O	inactive	–
CCCCCCCCCCCCCCCC[N+](C)(C)Cc1ccccc1	inactive	–
CC1(C)O[C@@H]2C[C@H]3[C@@H]4CCC5=CC(=O)C=C[C@]5(C)[C@@]4(F)[C@@H](O)C[C@]3(C)[C@]2(C(=O)CO)O1	–	1.64% [at 42.5 µM] (inactive)
Nc1ccc(S(N)(=O)=O)cc1	inactive	–
CN(C)CCOC(c1ccccc1)c1ccccc1	inactive	–
CCCCOC(=O)c1ccc(O)cc1	inactive	–
NC1CCCCC1	inactive	–
CCN(CC)C(=O)c1cccc(C)c1	inactive	–
CNNCc1ccc(C(=O)NC(C)C)cc1	inactive	–
OC[C@H]1O[C@H](O[C@]2(CCl)O[C@H](CCl)[C@@H](O)[C@@H]2O)[C@H](O)[C@@H](O)[C@H]1Cl	inactive	–

tested on: not listed separately; experiment: qHTS assay to identify small molecule antagonists of the sonic hedgehog signaling (Shh) pathway (AID 1259369); details: NIH/3T3 Gli1-Luc reporter, Shh antagonist, luminescence 24 h; series mostly up to 92.4 µM; activity change, negative = inhibition: at the top concentration; also: nearly all actives have a fitted effect of over 45% in size; also: potency is read from the fitted curve at half-maximal effect
In short: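 Cells are plated and held 4hr at 37 C, compounds (DMSO) are pinned in, conditioned medium is added to stimulate the pathway, and after 24hr luciferase reagent is added for 30min before luminescence is read.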

Compound	Potency	activity change, negative = inhibition
O=C(O)CC(O)C(=O)O (configuration not stated)	inactive	–
CCOc1ccc(NC(C)=O)cc1	inactive	–
CC(C)C(=O)Nc1ccc([N+](=O)[O-])c(C(F)(F)F)c1	17.7 µM (active)	–
NC(=O)c1cccnc1	inactive	–
COc1ccc(C(Cl)=C(c2ccc(OC)cc2)c2ccc(OC)cc2)cc1	inactive	–
C=C(C)C(=O)OCC(C)O (configuration not stated)	inactive	–
O=CC(=O)c1ccccc1	–	-19% (inactive)
O=c1[nH]cc(F)c(=O)[nH]1	inactive	–
NS(=O)(=O)c1cc2c(cc1Cl)NCNS2(=O)=O	inactive	–
CN(C)CCOC(C)(c1ccccc1)c1ccccn1 (configuration not stated)	inactive	–
CC(C)NCC(O)c1ccc(O)c(O)c1 (configuration not stated)	–	-7.98% (inactive)
Cc1cn([C@H]2C=C[C@@H](CO)O2)c(=O)[nH]c1=O	inactive	–
CCc1nc(N)nc(N)c1-c1ccc(Cl)cc1	17.5 µM (active) and 27.3 µM (active)	–
C/C=C/C=C/C(=O)O	inactive	–
Nc1c(N=Nc2ccc(-c3ccc(N=Nc4cc(S(=O)(=O)O)c5ccccc5c4N)cc3)cc2)cc(S(=O)(=O)O)c2ccccc12	–	-31.2% (inactive)
Nc1c2c(nc3ccccc13)CCCC2	8.63 µM (active) and 13.7 µM (active)	–
O=S1(=O)OC(c2ccc(O)cc2)(c2ccc(O)cc2)c2ccccc21	27.3 µM (active) and inactive	–
CCCCCCCC(=O)OCC(COC(=O)CCCCCCC)OC(=O)CCCCCCC	inactive	–
NS(=O)(=O)O	inactive	–
Cc1c(C(=O)O)c(O)cc2c1C(=O)c1c(O)c([C@@H]3O[C@H](CO)[C@@H](O)[C@H](O)[C@H]3O)c(O)c(O)c1C2=O	inactive	–
CCCCCCCCCCCCCCCC[N+](C)(C)Cc1ccccc1	1.78 µM (active) and 6.98 µM (active) and 150 nM (active)	–
CC1(C)O[C@@H]2C[C@H]3[C@@H]4CCC5=CC(=O)C=C[C@]5(C)[C@@]4(F)[C@@H](O)C[C@]3(C)[C@]2(C(=O)CO)O1	–	-34.4% (inactive)
Nc1ccc(S(N)(=O)=O)cc1	inactive	–
CN(C)CCOC(c1ccccc1)c1ccccc1	inactive	–
CCCCOC(=O)c1ccc(O)cc1	inactive	–
NC1CCCCC1	inactive	–
CCN(CC)C(=O)c1cccc(C)c1	inactive	–
CNNCc1ccc(C(=O)NC(C)C)cc1	inactive	–
OC[C@H]1O[C@H](O[C@]2(CCl)O[C@H](CCl)[C@@H](O)[C@@H]2O)[C@H](O)[C@@H](O)[C@H]1Cl	inactive	–

target: Estrogen receptor beta (Homo sapiens) (UniProt Q92731); experiment: qHTS assay to identify small molecule agonists of the estrogen receptor beta (ER-beta) signaling pathway (AID 1259377; active = well fitted activation curve with a large enough effect in the signal ratio in the repeat runs, not every such curve was filed as active; the % refers to the signal ratio; also: potency is read from the fitted curve at half-maximal effect); details: ER-beta-UAS-bla HEK293T, beta-lactamase FRET ratio, 16 h; series mostly up to 92.4 µM; activation: at the top concentration
Sequence (Q92731 whole entry, looked up): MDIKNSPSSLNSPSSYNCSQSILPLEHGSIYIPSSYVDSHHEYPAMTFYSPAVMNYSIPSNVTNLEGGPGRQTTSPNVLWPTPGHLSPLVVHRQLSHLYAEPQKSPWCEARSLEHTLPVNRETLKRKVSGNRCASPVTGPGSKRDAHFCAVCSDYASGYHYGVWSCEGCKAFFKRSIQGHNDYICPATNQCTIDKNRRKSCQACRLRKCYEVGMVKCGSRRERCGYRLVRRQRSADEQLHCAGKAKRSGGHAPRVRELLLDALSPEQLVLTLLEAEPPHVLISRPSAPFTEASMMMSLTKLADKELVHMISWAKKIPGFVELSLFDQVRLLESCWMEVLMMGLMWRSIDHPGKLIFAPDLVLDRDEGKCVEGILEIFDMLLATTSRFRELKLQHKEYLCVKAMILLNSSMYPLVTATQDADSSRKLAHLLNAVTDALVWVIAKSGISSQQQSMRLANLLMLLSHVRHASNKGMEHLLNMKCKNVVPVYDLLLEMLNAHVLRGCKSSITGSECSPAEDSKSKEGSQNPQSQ
In short: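 Reporter cells (HEK293T, ER-beta-UAS-bla) receive compounds or DMSO after a 6 hr pre-incubation. They then incubate 16 hr at 37C/5% CO2, and fluorescence from LiveBLAzer B/G substrate is measured after 2 hours at room temperature.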

Compound	Potency	activation
O=C(O)CC(O)C(=O)O (configuration not stated)	inactive	–
CCOc1ccc(NC(C)=O)cc1	inactive	–
CC(C)C(=O)Nc1ccc([N+](=O)[O-])c(C(F)(F)F)c1	inactive	–
NC(=O)c1cccnc1	inactive	–
COc1ccc(C(Cl)=C(c2ccc(OC)cc2)c2ccc(OC)cc2)cc1	inactive	–
C=C(C)C(=O)OCC(C)O (configuration not stated)	inactive	–
O=CC(=O)c1ccccc1	–	-2.2% (inactive)
O=c1[nH]cc(F)c(=O)[nH]1	inactive	–
NS(=O)(=O)c1cc2c(cc1Cl)NCNS2(=O)=O	inactive	–
CN(C)CCOC(C)(c1ccccc1)c1ccccn1 (configuration not stated)	inactive	–
CC(C)NCC(O)c1ccc(O)c(O)c1 (configuration not stated)	inactive	–
Cc1cn([C@H]2C=C[C@@H](CO)O2)c(=O)[nH]c1=O	inactive	–
CCc1nc(N)nc(N)c1-c1ccc(Cl)cc1	inactive	–
C/C=C/C=C/C(=O)O	inactive	–
Nc1c(N=Nc2ccc(-c3ccc(N=Nc4cc(S(=O)(=O)O)c5ccccc5c4N)cc3)cc2)cc(S(=O)(=O)O)c2ccccc12	–	4.27% (inactive)
Nc1c2c(nc3ccccc13)CCCC2	inactive	–
O=S1(=O)OC(c2ccc(O)cc2)(c2ccc(O)cc2)c2ccccc21	–	1.86% [at 42.5 µM] (inactive)
CCCCCCCC(=O)OCC(COC(=O)CCCCCCC)OC(=O)CCCCCCC	inactive	–
NS(=O)(=O)O	inactive	–
Cc1c(C(=O)O)c(O)cc2c1C(=O)c1c(O)c([C@@H]3O[C@H](CO)[C@@H](O)[C@H](O)[C@H]3O)c(O)c(O)c1C2=O	–	7.16% [at 42.5 µM] (inactive)
CCCCCCCCCCCCCCCC[N+](C)(C)Cc1ccccc1	inactive	–
CC1(C)O[C@@H]2C[C@H]3[C@@H]4CCC5=CC(=O)C=C[C@]5(C)[C@@]4(F)[C@@H](O)C[C@]3(C)[C@]2(C(=O)CO)O1	inactive	–
Nc1ccc(S(N)(=O)=O)cc1	inactive	–
CN(C)CCOC(c1ccccc1)c1ccccc1	inactive	–
CCCCOC(=O)c1ccc(O)cc1	–	1.81% (inactive)
NC1CCCCC1	2.75 µM (active) and inactive	–
CCN(CC)C(=O)c1cccc(C)c1	inactive	–
CNNCc1ccc(C(=O)NC(C)C)cc1	inactive	–
OC[C@H]1O[C@H](O[C@]2(CCl)O[C@H](CCl)[C@@H](O)[C@@H]2O)[C@H](O)[C@@H](O)[C@H]1Cl	inactive	–
